Our source for the inhibition values is ChEMBL document CHEMBL1961873, “Compounds: GSK PKIS; Assays: Nanosyn kinase panel” (2012).

The target of assay [1] is Sphingosine kinase 1 (Homo sapiens) (UniProt Q9NYA1). As to conditions: at 1 µM.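 Further: mean SPHK1 inhibition value reported from the GSK PKIS kinase panel screen.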
Assay [2] has as its target T1, Sphingosine kinase 2 (Homo sapiens) (UniProt Q9NRA0).
T1 sequence (whole entry): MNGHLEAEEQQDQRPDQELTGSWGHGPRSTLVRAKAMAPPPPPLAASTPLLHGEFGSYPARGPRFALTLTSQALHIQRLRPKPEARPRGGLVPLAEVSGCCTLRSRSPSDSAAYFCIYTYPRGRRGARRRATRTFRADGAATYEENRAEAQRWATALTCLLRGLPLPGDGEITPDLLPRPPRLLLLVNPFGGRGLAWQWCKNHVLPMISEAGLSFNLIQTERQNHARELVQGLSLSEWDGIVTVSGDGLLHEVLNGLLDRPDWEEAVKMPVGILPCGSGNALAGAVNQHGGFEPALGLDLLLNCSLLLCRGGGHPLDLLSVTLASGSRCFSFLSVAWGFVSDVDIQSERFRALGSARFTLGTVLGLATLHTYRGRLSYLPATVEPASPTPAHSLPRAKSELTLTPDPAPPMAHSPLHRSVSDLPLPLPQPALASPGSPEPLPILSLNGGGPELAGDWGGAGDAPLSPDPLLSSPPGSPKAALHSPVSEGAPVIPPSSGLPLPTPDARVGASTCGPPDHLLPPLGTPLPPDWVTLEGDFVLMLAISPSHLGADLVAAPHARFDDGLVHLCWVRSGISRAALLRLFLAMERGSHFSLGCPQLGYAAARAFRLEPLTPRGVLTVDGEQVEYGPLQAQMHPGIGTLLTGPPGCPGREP
The conditions noted are these: at 0.1 µM.

The target of assay [3] is T1, Sphingosine kinase 2 (Homo sapiens). As to conditions: at 1 µM.
For assay [4], the target named is Casein kinase II subunit alpha (Homo sapiens) (UniProt P68400). As to conditions: at 0.1 µM.
Assay [5] has the same target. The conditions noted are these: at 1 µM.
Assay [6] concerns the target T2, Inhibitor of nuclear factor kappa-B kinase subunit alpha (Homo sapiens) (UniProt O15111).
T2 sequence (whole entry): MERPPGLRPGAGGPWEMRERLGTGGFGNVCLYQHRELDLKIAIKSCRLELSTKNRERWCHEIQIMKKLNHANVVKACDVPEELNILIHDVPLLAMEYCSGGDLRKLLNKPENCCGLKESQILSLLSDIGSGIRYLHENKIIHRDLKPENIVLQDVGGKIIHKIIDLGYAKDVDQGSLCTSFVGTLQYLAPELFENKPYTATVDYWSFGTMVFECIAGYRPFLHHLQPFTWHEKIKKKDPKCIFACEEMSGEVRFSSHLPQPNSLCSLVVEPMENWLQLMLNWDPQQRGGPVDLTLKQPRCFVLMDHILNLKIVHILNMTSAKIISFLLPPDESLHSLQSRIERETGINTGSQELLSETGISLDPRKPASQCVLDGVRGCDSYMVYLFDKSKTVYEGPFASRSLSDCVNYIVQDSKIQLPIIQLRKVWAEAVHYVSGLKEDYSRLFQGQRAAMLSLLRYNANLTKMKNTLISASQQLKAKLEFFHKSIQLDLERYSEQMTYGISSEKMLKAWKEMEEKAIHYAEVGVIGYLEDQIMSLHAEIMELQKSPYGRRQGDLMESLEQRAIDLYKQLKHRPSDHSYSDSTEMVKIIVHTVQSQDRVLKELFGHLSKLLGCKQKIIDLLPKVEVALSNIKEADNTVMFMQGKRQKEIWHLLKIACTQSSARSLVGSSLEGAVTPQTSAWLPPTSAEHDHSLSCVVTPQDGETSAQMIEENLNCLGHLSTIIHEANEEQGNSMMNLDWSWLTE
As to conditions: at 0.1 µM.

Assay [7] has as its target T2, Inhibitor of nuclear factor kappa-B kinase subunit alpha (Homo sapiens). As to conditions: at 1 µM.
Assay [8] addresses T3, Inhibitor of nuclear factor kappa-B kinase subunit beta (Homo sapiens) (UniProt O14920).
T3 sequence (whole entry): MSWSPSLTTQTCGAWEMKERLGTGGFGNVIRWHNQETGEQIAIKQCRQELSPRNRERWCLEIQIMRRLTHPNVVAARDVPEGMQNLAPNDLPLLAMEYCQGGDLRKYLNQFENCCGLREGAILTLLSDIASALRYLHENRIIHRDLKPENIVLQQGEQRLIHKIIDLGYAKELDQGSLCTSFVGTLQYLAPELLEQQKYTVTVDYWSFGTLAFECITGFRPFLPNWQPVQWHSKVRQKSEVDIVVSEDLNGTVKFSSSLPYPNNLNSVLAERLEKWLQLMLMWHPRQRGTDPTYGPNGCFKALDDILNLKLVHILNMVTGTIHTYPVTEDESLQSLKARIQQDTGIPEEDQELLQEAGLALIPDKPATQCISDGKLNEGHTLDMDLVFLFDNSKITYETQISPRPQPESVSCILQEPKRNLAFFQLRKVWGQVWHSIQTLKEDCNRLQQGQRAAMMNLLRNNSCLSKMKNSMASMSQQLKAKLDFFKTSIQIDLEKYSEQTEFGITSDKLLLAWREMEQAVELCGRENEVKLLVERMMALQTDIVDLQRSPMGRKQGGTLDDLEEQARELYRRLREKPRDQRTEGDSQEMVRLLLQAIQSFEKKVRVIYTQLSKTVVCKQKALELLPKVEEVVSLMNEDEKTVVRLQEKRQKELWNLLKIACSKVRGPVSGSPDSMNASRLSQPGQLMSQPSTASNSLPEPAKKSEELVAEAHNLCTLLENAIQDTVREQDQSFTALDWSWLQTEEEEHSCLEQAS
As to conditions: at 0.1 µM.

The target in assay [9] is T3, Inhibitor of nuclear factor kappa-B kinase subunit beta (Homo sapiens). As to conditions: at 1 µM.
In assay [10] the target is T4, Inhibitor of nuclear factor kappa-B kinase subunit epsilon (Homo sapiens) (UniProt Q14164).
T4 sequence (whole entry): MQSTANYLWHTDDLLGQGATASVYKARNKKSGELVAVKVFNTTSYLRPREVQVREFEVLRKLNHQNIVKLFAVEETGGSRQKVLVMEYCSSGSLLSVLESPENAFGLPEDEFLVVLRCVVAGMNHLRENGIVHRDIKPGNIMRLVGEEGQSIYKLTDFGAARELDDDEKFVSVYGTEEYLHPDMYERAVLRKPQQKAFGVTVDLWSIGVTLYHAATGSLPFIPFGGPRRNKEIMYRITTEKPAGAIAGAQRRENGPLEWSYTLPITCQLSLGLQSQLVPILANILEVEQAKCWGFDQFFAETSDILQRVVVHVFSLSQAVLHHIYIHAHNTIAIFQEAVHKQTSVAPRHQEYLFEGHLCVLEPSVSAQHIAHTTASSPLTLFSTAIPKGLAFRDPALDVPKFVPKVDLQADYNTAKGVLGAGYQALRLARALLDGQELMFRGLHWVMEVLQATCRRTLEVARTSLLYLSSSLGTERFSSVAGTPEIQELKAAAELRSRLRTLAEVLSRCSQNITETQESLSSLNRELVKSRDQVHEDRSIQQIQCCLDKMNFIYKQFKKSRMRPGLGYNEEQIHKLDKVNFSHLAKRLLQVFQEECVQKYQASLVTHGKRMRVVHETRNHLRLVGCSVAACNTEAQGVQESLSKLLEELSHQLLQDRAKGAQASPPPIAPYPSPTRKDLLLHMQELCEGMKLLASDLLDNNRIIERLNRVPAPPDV
As to conditions: at 0.1 µM.

Assay [11] deals with T4, Inhibitor of nuclear factor kappa-B kinase subunit epsilon (Homo sapiens). The conditions noted are these: at 1 µM.
Assay [12] addresses T5, Serine/threonine-protein kinase Nek1 (Homo sapiens) (UniProt Q96PY6).
T5 sequence (whole entry): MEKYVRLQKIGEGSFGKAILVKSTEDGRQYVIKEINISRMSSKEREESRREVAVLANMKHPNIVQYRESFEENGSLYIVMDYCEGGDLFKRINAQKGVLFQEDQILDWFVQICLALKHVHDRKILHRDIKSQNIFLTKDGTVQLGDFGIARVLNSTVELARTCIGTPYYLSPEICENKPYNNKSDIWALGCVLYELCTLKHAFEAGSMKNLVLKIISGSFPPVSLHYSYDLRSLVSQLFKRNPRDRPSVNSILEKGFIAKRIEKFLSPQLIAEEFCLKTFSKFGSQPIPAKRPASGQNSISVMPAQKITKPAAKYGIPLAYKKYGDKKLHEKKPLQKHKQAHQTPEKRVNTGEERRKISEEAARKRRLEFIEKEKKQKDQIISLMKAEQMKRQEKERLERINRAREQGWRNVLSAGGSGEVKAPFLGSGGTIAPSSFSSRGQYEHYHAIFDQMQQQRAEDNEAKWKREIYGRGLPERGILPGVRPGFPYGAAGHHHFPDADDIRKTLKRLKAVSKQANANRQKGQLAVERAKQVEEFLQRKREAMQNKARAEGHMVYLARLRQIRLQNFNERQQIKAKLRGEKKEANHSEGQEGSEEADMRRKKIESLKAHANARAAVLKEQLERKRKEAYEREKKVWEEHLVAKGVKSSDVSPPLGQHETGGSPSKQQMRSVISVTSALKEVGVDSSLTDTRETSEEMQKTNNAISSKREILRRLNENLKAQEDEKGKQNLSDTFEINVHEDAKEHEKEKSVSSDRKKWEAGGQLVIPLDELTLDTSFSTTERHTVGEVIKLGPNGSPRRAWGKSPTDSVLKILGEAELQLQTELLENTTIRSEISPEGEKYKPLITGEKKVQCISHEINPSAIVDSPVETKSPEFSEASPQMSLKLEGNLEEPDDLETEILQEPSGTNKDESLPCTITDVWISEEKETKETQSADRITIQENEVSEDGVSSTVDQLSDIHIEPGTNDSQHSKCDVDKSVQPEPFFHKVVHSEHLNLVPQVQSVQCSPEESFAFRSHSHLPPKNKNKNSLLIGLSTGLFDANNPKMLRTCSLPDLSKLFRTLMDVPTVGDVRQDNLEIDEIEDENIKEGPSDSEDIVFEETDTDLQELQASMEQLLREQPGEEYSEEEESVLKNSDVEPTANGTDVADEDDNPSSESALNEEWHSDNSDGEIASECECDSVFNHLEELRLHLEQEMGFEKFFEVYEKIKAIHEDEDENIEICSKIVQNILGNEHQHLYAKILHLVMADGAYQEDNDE
The conditions noted are these: at 0.1 µM.

Assay [13] concerns the target T5, Serine/threonine-protein kinase Nek1 (Homo sapiens). As to conditions: at 1 µM.
For assay [14], the target named is T6, Serine/threonine-protein kinase Nek2 (Homo sapiens) (UniProt P51955).
T6 sequence (whole entry): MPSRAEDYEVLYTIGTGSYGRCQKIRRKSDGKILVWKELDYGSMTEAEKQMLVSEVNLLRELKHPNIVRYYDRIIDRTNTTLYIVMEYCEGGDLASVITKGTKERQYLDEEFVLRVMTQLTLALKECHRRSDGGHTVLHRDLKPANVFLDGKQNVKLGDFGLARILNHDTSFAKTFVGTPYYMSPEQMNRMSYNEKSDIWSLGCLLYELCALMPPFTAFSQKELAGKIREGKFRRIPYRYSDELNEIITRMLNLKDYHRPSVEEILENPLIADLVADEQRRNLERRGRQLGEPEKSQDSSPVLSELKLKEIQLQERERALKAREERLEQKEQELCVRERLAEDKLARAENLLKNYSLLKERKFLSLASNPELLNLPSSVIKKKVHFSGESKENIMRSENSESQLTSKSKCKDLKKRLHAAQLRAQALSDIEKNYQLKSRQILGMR
As to conditions: at 0.1 µM.

Assay [15] has as its target T6, Serine/threonine-protein kinase Nek2 (Homo sapiens). The conditions noted are these: at 1 µM.
The target of assay [16] is Serine/threonine-protein kinase Nek6 (Homo sapiens) (UniProt Q9HC98). As to conditions: at 0.1 µM.
For assay [17] the target is unchanged. As to conditions: at 1 µM.
Assay [18] concerns the target Serine/threonine-protein kinase Nek7 (Homo sapiens) (UniProt Q8TDX7). The conditions noted are these: at 0.1 µM.
Assay [19] has the same target. The conditions noted are these: at 1 µM.
The target in assay [20] is T7, Serine/threonine-protein kinase Nek9 (Homo sapiens) (UniProt Q8TD19).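 Further: reported value is the mean percent inhibition of NEK9.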
T7 sequence (whole entry): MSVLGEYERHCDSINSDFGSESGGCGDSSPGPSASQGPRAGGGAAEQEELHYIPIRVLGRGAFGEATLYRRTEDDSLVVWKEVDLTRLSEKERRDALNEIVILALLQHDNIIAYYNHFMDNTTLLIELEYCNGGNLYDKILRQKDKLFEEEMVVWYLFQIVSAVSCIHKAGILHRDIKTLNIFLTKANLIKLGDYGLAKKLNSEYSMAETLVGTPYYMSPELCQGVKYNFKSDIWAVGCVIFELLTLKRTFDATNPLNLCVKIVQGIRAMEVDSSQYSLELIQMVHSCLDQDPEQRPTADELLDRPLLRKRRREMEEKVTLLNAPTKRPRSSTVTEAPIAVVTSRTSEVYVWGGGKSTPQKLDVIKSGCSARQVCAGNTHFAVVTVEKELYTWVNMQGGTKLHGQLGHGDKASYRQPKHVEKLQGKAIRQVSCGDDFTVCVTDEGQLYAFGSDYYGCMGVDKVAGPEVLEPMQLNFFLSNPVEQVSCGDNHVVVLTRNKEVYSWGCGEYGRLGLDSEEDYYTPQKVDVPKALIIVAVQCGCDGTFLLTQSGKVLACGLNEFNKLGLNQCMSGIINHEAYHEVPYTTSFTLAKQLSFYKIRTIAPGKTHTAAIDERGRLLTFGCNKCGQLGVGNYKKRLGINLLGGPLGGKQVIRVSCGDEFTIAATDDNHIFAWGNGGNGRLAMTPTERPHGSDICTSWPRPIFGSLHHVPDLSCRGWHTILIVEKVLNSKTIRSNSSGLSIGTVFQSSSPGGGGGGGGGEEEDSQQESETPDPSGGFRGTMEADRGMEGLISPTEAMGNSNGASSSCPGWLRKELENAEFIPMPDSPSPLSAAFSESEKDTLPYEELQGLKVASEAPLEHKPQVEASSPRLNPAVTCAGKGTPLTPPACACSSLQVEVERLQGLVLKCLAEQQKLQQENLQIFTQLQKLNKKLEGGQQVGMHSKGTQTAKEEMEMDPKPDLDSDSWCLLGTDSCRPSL
The conditions noted are these: at 0.1 µM.

Casein kinase II subunit alpha (Homo sapiens), sequence (P68400 whole entry, looked up): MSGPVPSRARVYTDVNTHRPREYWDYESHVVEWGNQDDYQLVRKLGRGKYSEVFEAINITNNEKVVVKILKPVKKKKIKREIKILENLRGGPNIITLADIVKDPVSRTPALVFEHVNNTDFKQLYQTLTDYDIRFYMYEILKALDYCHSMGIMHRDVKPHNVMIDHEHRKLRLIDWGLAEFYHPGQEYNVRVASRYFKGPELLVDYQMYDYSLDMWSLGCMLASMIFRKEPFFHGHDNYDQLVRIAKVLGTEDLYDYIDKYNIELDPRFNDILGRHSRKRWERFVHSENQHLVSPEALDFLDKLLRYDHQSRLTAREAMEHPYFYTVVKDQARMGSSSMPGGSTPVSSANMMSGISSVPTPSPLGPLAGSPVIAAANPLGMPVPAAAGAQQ
Serine/threonine-protein kinase Nek6 (Homo sapiens), sequence (Q9HC98 whole entry): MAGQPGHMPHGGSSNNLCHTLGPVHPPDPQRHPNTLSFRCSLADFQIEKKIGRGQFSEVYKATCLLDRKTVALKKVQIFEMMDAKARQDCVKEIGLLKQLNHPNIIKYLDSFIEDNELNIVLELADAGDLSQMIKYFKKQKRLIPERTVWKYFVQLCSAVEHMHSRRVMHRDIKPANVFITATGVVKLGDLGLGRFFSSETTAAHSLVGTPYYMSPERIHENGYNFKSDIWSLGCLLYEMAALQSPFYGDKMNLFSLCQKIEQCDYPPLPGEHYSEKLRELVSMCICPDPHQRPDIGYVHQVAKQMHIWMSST
Serine/threonine-protein kinase Nek7 (Homo sapiens), sequence (Q8TDX7 whole entry, looked up): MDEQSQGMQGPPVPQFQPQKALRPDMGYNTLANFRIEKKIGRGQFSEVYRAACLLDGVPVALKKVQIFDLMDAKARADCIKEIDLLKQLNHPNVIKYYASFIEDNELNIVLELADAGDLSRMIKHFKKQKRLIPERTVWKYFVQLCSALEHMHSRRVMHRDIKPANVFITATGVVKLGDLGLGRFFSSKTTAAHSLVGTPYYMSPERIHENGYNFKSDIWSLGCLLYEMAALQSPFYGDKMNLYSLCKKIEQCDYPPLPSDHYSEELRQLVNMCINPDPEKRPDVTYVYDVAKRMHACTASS
Sphingosine kinase 1 (Homo sapiens), sequence (Q9NYA1 whole entry): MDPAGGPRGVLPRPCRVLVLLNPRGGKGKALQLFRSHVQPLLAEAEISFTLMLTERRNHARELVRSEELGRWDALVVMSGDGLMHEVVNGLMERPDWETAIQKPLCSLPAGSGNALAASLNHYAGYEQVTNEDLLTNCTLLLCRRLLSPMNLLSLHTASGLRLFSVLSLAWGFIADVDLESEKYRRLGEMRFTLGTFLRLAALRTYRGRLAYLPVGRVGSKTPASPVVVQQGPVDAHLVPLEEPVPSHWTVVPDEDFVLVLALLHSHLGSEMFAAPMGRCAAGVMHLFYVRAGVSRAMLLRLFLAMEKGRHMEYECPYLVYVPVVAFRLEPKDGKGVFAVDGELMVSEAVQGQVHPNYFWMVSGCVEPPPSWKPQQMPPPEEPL

Turning to `COc1cc(Nc2ncc3c(C)nc(-c4cccc(Oc5ccccc5)c4)n3n2)cc(OC)c1OC`, the inhibition – broadly, the change of the read-out against control, counted positive when it falls – in assay [1] was -0.76%; in [2], 0.82%; in assay [3] it was 0%; in assay [4] it was 0.59%; in assay [5], 12.7%; in assay [6], 2.21%. The inhibition in assay [7] was -5.5%; in assay [8] it was 1.1%; in assay [9], 0.16%; in [10], 2.97%; in assay [11], 21.3%; in assay [12] it was 2.64%. The inhibition is 11.3% in [13]; 7.11% in assay [14]; 31.6% in assay [15]; 2.7% in assay [16]; -0.99% in assay [17]; 4.1% in assay [18]. Also, the inhibition was determined as 1.98% in assay [19] and 29% in [20].
